From PubChem BioAssay (Tox21)
Values joined by “and” are separate entries in the source; they are usually repeats but may differ in a detail not shown here. Equal entries are not always repeated. Results filed as inconclusive are left out. The source holds several records for some structures; these can differ, active in one and inactive in another. Active and inactive are the calls of the source. Unless noted, calls follow the shape of the dose curve; as a rule, active = well fitted curve in the direction sought with a large enough effect in the repeat runs; inconclusive = weak or mixed curves; inactive = no such curve, though single readings can be large; an effect the other way counts as inactive or inconclusive.

Legend:
[1] = target: Thyrotropin receptor (Homo sapiens) (UniProt P16473); assay: qHTS assay to identify small molecule agonists of the thyroid stimulating hormone receptor (TSHR) signaling pathway (AID 1224843; calls by dose curve; also: nearly all actives have a fitted effect of over 45% in size); conditions: TSHR-HEK293 cells, cAMP HTRF, agonist mode, 30 min; series mostly up to 92.4 µM
How it was run: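 Cell line HEK293 with TSHR; density 800/well. Exposure 30 min RT. Readout HTRF cAMP (cAMP-d2/anti-cAMP-cryptate), 1 h RT before reading.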

[2] = qHTS assay to identify small molecule agonists of the hypoxia (HIF-1) signaling pathway - cell viability counter screen (AID 1224844; calls by dose curve; also: nearly all actives have a fitted effect of over 50% in size); conditions: HRE-bla ME-180 viability, CellTiter-Glo luminescence, 17 h; series mostly up to 76.8 µM
How it was run: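 HRE-bla ME-180 cells, 2,000/well in 0.5% dialyzed FBS medium, treated 17 h at 37C with compounds. Viability read in the same wells as the bla reporter, by CellTiter-Glo luminescence after 30 min at room temperature.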

[3] = qHTS assay to identify small molecule agonists of H2AX (AID 1224845; active = well fitted activation curve with a large enough effect in the signal ratio in the repeat runs, not every such curve was filed as active; the % refers to the signal ratio); conditions: CHO-K1 phospho-H2AX Ser139 HTRF, 3 h; series mostly up to 154 µM
How it was run: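 Wild-type CHO-K1 cells plated overnight, then exposed 3 hr at 37C to compounds at 15 concentrations (0.76% DMSO). Lysed, then HTRF anti-pH2AX(S139)-cryptate/anti-H2AX-d2 detection after 24 hr at room temperature; emissions 665 and 620 nm.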

[4] = qHTS assay to identify small molecule agonists of the hypoxia (HIF-1) signaling pathway (AID 1224846; active = well fitted activation curve with a large enough effect in the signal ratio in the repeat runs, not every such curve was filed as active; the % refers to the signal ratio); conditions: HRE-bla ME-180 cells, beta-lactamase ratio, 17 h; series mostly up to 76.8 µM
How it was run: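 HRE-bla ME-180 beta-lactamase reporter cells in medium with 0.5% dialyzed FBS, pre-incubated 5 h then exposed to compounds 17 h at 37C, 5% CO2; reporter induction read with CCF4-AM FRET substrate.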

[5] = qHTS assay to identify small molecule agonists of H2AX - cell viability counter screen (AID 1224847; calls by dose curve; also: nearly all actives have a fitted effect of over 30% in size; also: potency is read from the fitted curve at half-maximal effect); conditions: CHO-K1 viability, CellTiter-Glo luminescence, 3 h; series mostly up to 154 µM
How it was run: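 We seed wild-type CHO-K1 cells overnight, treat them for 3 hr at 37C with compounds in 15-concentration series, and quantify remaining viability by CellTiter-Glo luminescence.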

[6] = qHTS assay to identify small molecule antagonists of the estrogen related receptor (ERR) signaling pathway from Tox21 library (AID 1224848); conditions: ERR reporter cell line, luciferase antagonist mode, 18 h; series mostly up to 92.4 µM; also: nearly all actives have a fitted effect of over 50% in size
How it was run: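 Screening used an ERR reporter line supplied by NTP, exposed for 18 h at 37 C to library compounds delivered in DMSO. Signal was luciferase luminescence developed with ONE-Glo at room temperature for 30 min.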

[7] = qHTS assay to identify small molecule agonists of the estrogen related receptor (ERR) signaling pathway from Tox21 library (AID 1224849; calls by dose curve; also: nearly all actives have a fitted effect of over 15% in size); conditions: ERR reporter cell line, ONE-Glo luciferase, 18 h
How it was run: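 ERR reporter cells (NTP line) pre-incubated 6 hours at 37 C, then exposed to compounds for 18 hours at 37 C. ONE-Glo luciferase luminescence was read after 30 minutes at room temperature.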

[8] = qHTS RealTime-Glo MT Cell Viability Assay in HepG2 cells - 24 hour (AID 1224867); conditions: RealTime-Glo luminescence; series mostly up to 76.8 µM; also: nearly all actives have a fitted effect of over 50% in size
How it was run: (§1)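 qHTS, HepG2, 600 cells/well, RealTime-Glo (NanoLuc + prosubstrate) added with cells; 5 h preincubation; DMSO compound addition; 37 C; luminescence at 0/8/16/24/32/40 h.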

[9] = qHTS RealTime-Glo MT Cell Viability Assay in HEK293 cells - 32 hour (AID 1224868); conditions: RealTime-Glo luminescence; series mostly up to 76.8 µM; also: nearly all actives have a fitted effect of over 50% in size; also: potency is read from the fitted curve at half-maximal effect
How it was run: (§2)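 Assay medium contained NanoLuc luciferase plus cell-permeant prosubstrate, added with HEK293 cells at 600 cells/well. After 5 h at 37 C/5% CO2 compounds were added; plates stayed at 37 C for 40 h with serial luminescence reads.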

[10] = A CellTox Green Cytotoxicity Assay to monitor cytotoxicity in HEK293 cells - 0 hour (AID 1224869); conditions: CellTox Green fluorescence; series mostly up to 76.8 µM; also: nearly all actives have a fitted effect of over 50% in size
How it was run: (§3)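 HEK293 cells, 600/well, were preincubated 5 hours and then exposed to compounds at 37 C for up to 40 hours. A cell-impermeant cyanine dye staining dead-cell DNA was read by fluorescence at 0, 8, 16, 24, 32 and 40 h time points.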

[11] = A CellTox Green Cytotoxicity Assay to monitor cytotoxicity in HEK293 cells - 40 hour (AID 1224871); conditions: CellTox Green fluorescence; series mostly up to 76.8 µM; also: nearly all actives have a fitted effect of over 45% in size; also: potency is read from the fitted curve at half-maximal effect
How it was run: as §3

[12] = qHTS RealTime-Glo MT Cell Viability Assay in HEK293 cells - 16 hour (AID 1224872); conditions: RealTime-Glo luminescence; series mostly up to 76.8 µM; also: nearly all actives have a fitted effect of over 50% in size; also: potency is read from the fitted curve at half-maximal effect
How it was run: as §2

[13] = qHTS RealTime-Glo MT Cell Viability Assay in HepG2 cells - 8 hour (AID 1224873); conditions: RealTime-Glo luminescence; series mostly up to 76.8 µM; also: nearly all actives have a fitted effect of over 55% in size
How it was run: (§4)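 HepG2 cells mixed with RealTime-Glo MT reagents (NanoLuc plus cell-permeant prosubstrate) were seeded at 600 cells/well, incubated 5 h at 37 C/5% CO2, then pinned with compounds in DMSO; nonlytic luminescence tracked viability during 40 h treatment.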

[14] = qHTS RealTime-Glo MT Cell Viability Assay in HEK293 cells - 40 hour (AID 1224874); conditions: RealTime-Glo luminescence; max response: stronger effect = lower value; also: nearly all actives have a fitted effect of over 50% in size; also: potency is read from the fitted curve at half-maximal effect
How it was run: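 600 cells/well were plated with the nonlytic NanoLuc/prosubstrate reagent, pre-incubated 5 h, then given 23 nL of compound in DMSO. Incubation at 37 C for 40 h, with luminescence from viable-cell-reduced substrate read repeatedly from 0 h.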

[15] = A CellTox Green Cytotoxicity Assay to monitor cytotoxicity in HEK293 cells - 24 hour (AID 1224875); conditions: CellTox Green fluorescence; series mostly up to 76.8 µM; also: nearly all actives have a fitted effect of over 45% in size; also: potency is read from the fitted curve at half-maximal effect
How it was run: as §3

[16] = A CellTox Green Cytotoxicity Assay to monitor cytotoxicity in HepG2 cells - 16 hour (AID 1224876); conditions: CellTox Green fluorescence; series mostly up to 76.8 µM; also: nearly all actives have a fitted effect of over 45% in size
How it was run: (§5)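 HepG2 cells, 600/well, preincubated 5 h with CellTox Green dye, then exposed to Tox21 compounds in DMSO at 37 C for up to 40 h. Dead-cell DNA fluorescence read at the indicated time point.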

[17] = qHTS RealTime-Glo MT Cell Viability Assay in HepG2 cells - 32 hour (AID 1224877); conditions: RealTime-Glo luminescence; series mostly up to 76.8 µM; also: nearly all actives have a fitted effect of over 55% in size
How it was run: as §1

[18] = A CellTox Green Cytotoxicity Assay to monitor cytotoxicity in HepG2 cells - 24 hour (AID 1224878); conditions: CellTox Green fluorescence; series mostly up to 76.8 µM; also: nearly all actives have a fitted effect of over 45% in size
How it was run: as §5

[19] = A CellTox Green Cytotoxicity Assay to monitor cytotoxicity in HepG2 cells - 40 hour (AID 1224879); conditions: CellTox Green fluorescence; series mostly up to 76.8 µM; also: nearly all actives have a fitted effect of over 40% in size
How it was run: as §5

[20] = qHTS RealTime-Glo MT Cell Viability Assay in HepG2 cells - 40 hour (AID 1224870); conditions: RealTime-Glo luminescence; series mostly up to 76.8 µM; also: nearly all actives have a fitted effect of over 50% in size
How it was run: as §4
% is scaled to controls: 0 for no effect and ±100 for the full control effect.

Sequence of Thyrotropin receptor (Homo sapiens) (P16473 whole entry, looked up): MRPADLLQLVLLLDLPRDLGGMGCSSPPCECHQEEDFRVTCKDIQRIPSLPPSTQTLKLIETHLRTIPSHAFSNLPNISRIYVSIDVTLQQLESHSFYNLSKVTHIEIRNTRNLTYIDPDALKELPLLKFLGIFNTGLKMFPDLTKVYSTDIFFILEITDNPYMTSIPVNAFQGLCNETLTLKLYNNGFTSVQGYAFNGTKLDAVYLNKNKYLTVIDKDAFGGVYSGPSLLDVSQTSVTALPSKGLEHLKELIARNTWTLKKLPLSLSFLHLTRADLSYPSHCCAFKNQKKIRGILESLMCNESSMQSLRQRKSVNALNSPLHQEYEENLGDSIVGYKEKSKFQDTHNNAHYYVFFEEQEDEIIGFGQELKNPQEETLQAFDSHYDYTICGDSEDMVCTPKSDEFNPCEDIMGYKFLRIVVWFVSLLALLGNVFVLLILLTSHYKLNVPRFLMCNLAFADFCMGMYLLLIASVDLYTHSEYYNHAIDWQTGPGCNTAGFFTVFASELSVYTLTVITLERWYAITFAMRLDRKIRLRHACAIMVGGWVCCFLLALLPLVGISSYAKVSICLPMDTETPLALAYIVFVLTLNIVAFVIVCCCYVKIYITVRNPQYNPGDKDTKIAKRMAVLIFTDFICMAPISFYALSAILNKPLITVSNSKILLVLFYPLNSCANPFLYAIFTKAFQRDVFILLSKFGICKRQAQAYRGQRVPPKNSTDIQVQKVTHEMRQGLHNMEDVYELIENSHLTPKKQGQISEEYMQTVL

C1=Cc2cccc3cccc1c23
active: Potency [11] 49 µM | Potency [15] 49 µM
inactive: Potency [1] | Potency [2] | Potency [3] | outcome [4] | Potency [5] | Potency [6] | activity change, positive = activation ([7]; at 92.4 µM (top of the series)) -16.5% and -13.1% | Potency [8] | Potency [9] | Potency [10] | Potency [12] | Potency [13] | max response [14] -3.56% and 0.553% | Potency [16] | Potency [17] | Potency [18] | Potency [19]

CC(O)CCO (stereo not given)
inactive: Potency [1] | Potency [2] | Potency [3] | outcome [4] | Potency [5] | Potency [8] | Potency [9] | Potency [10] | Potency [20] | Potency [11] | Potency [12] | Potency [13] | max response [14] -0.607% and 26.7% | Potency [15] | Potency [16] | Potency [17] | Potency [18] | Potency [19]

Nc1cccnc1
inactive: Potency [1] | Potency [2] | Potency [3] | outcome [4] | Potency [5] | Potency [8] | Potency [9] | Potency [10] | Potency [20] | Potency [11] | Potency [12] | Potency [13] | max response [14] 2.11% and -8.29% | Potency [15] | Potency [16] | Potency [17] | Potency [18] | Potency [19]

CC(C)c1ccc(CO)cc1
inactive: Potency [1] | Potency [2] | Potency [3] | outcome [4] | Potency [5] | Potency [6] | activity change, positive = activation ([7]; at 92.4 µM (top of the series)) 2.78% and -0.788% | Potency [8] | Potency [9] | Potency [10] | Potency [20] | Potency [11] | Potency [12] | Potency [13] | max response [14] 0.21% and 0.88% | Potency [15] | Potency [16] | Potency [17] | Potency [18] | Potency [19]

COC(=O)c1sccc1S(=O)(=O)NC(=O)Nc1nc(C)nc(OC)n1
inactive: Potency [1] | Potency [2] | Potency [3] | outcome [4] | Potency [5] | Potency [8] | Potency [9] | Potency [10] | Potency [11] | Potency [12] | Potency [13] | max response [14] 4% and 6.48% | Potency [15] | Potency [16] | Potency [17] | Potency [18] | Potency [19]

N#CC(Br)Br
inactive: Potency [1] | Potency [2] | Potency [3] | outcome [4] | Potency [5] | Potency [8] | Potency [9] | Potency [10] | Potency [20] | Potency [11] | Potency [12] | Potency [13] | max response [14] -17% and 1.39% | Potency [15] | Potency [16] | Potency [17] | Potency [18] | Potency [19]

Oc1c(Cl)c(Cl)c(Cl)c(Cl)c1Cl
active: Potency [5] 88 µM
inactive: Potency [1] | Potency [2] | Potency [3] | outcome [4] | Potency [8] | Potency [9] | Potency [10] | Potency [20] | Potency [11] | Potency [12] | Potency [13] | Potency [15] | Potency [16] | Potency [17] | Potency [18] | Potency [19]

CCCCCCCCOC(=O)c1ccccc1C(=O)OCCCCCCCC
inactive: Potency [1] | Potency [2] | Potency [3] | outcome [4] | Potency [5] | Potency [8] | Potency [9] | Potency [10] | Potency [20] | Potency [11] | Potency [12] | Potency [13] | max response [14] 2.33% and -2.33% | Potency [15] | Potency [16] | Potency [17] | Potency [18] | Potency [19]

Cc1cccc(N)c1N
5.31% (inactive) and 103% (active): activity change, positive = activation ([7]; at 92.4 µM (top of the series))
inactive: Potency [1] | Potency [2] | Potency [3] | outcome [4] | Potency [5] | Potency [6] | Potency [8] | Potency [10] | Potency [20] | Potency [11] | Potency [12] | Potency [13] | Potency [15] | Potency [16] | Potency [17] | Potency [18] | Potency [19]

C=CCc1ccc2c(c1)OCO2
inactive: Potency [1] | Potency [2] | Potency [3] | outcome [4] | Potency [5] | Potency [8] | Potency [9] | Potency [10] | Potency [20] | Potency [11] | Potency [12] | Potency [13] | max response [14] 13.1% and 2.61% | Potency [15] | Potency [16] | Potency [17] | Potency [18] | Potency [19]

CCOP(=S)(OCC)O/N=C(\C#N)c1ccccc1
inactive: Potency [1] | Potency [2] | Potency [3] | outcome [4] | Potency [5] | Potency [6] | activity change, positive = activation ([7]; at 42.5 µM (top of the series)) 3.78% | activity change, positive = activation ([7]; at 92.4 µM (top of the series)) 4.34% | Potency [8] | Potency [9] | Potency [10] | Potency [20] | Potency [11] | Potency [12] | Potency [13] | max response [14] 6.15% and 1.47% | Potency [15] | Potency [16] | Potency [17] | Potency [18] | Potency [19]

Cc1ccc2c(c1N)C(=O)c1ccccc1C2=O
active: activity change, positive = activation ([7]; at 92.4 µM (top of the series)) 82.1% and 70.5% | Potency [9] 8.62 µM and 7.76 µM | Potency [12] 8.62 µM and 8.71 µM | Potency [14] 9.67 µM and 6.92 µM
inactive: Potency [1] | Potency [2] | Potency [3] | outcome [4] | Potency [5] | Potency [6] | Potency [8] | Potency [10] | Potency [11] | Potency [15] | Potency [16] | Potency [17] | Potency [18] | Potency [19]
